Among the data in publication PMC6602471 are binding signal values, retold here.

The full ranking holds about 1,300 sequences; the median of “log fluorescence intensity” is about 8.9, and the highest 2% start at about 13. The sample as a whole holds a higher share of the highest values than the screen did.

The target in the assay is T1, ELK1 (Homo sapiens, UniProt P19419 1-428).
T1 sequence: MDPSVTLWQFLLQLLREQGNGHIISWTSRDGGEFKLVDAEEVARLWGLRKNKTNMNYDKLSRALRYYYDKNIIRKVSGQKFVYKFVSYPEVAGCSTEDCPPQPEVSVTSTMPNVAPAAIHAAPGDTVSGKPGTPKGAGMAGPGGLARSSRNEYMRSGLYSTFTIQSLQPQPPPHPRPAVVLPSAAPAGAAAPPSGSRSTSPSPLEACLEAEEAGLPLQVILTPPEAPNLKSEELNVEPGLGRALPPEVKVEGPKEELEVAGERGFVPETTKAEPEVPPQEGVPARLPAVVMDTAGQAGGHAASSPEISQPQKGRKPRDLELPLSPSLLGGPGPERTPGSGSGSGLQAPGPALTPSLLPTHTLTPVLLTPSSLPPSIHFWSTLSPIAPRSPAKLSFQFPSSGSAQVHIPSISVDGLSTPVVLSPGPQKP
Description: custom PBM; custom protein-binding microarray; buffer, salt, pH and temperature not stated; high values mean tight binding. The following applies: dsDNA, one strand shown.
Take “CGGAAGTGTCGTAAACGTCGGTTATCCGGTTCTTCTGTCTTGATTCGCTTGACGCTGCTG”: the binding signal is 10.1 log fluorescence intensity.
To “CAGCATAGGACTCCTTCCCTGAAGCAATTGATAACCGTCTTGATTCGCTTGACGCTGCTG” belongs 8.92 log fluorescence intensity; to “CGGAAGTGTCGTAAACGCCGGATATCCGGTTCTTCTGTCTTGATTCGCTTGACGCTGCTG”, 13.3 log fluorescence intensity; to “GCTGCTGCGGTGCATACCCCACCGGATGTGACTCCGGTCTTGATTCGCTTGACGCTGCTG”, 10.3 log fluorescence intensity.
To “CGGAAGTGTCGTAAACGTCGGATATCCGGTTCTTGTGTCTTGATTCGCTTGACGCTGCTG” belongs 12.6 log fluorescence intensity.
To “TACTAACTTATATATGCGAATGCACATGAATAGACCGTCTTGATTCGCTTGACGCTGCTG” belongs 8.93 log fluorescence intensity; to “CAGCATAGGACTTCTTCCCTGAAGAAATTGATAACCGTCTTGATTCGCTTGACGCTGCTG”, 8.96 log fluorescence intensity; to “TACTTACTTATATATGCGAATGCACATGAATAGACCGTCTTGATTCGCTTGACGCTGCTG”, 9.06 log fluorescence intensity.
Consider “GGAAAAAGGCCCAGGGAAACACCGGAAGTGGGCTTAGTCTTGATTCGCTTGACGCTGCTG”, for which the binding signal is 11.4 log fluorescence intensity.
To “CGTAAGTGTCGTAAACGTCGGATATCCGGTTCTTCTGTCTTGATTCGCTTGACGCTGCTG” belongs 12.4 log fluorescence intensity; to “CTGGGACTTGACCCAACTCTGCCACGTGGGTCGTATGTCTTGATTCGCTTGACGCTGCTG”, 8.98 log fluorescence intensity; to “CACAATTTTTACAGTAATTTAGCACGCGTAACTCCTGTCTTGATTCGCTTGACGCTGCTG”, 8.93 log fluorescence intensity.
To “CGGATGTGTCGTAAACGTCGGATATCCGGTTCTTCTGTCTTGATTCGCTTGACGCTGCTG” belongs 12.2 log fluorescence intensity; to “TAAGGGGAAGACGGTTGTGGTAGTTCCGGGTATTAAGTCTTGATTCGCTTGACGCTGCTG”, 11.3 log fluorescence intensity.
Turning to “TAAAGGGAAGACGGTTGTGGTAGTTCCGGGAATTAAGTCTTGATTCGCTTGACGCTGCTG”, the binding signal was 11.2 log fluorescence intensity.
To “CGGGGACTTGACCCAACTCTGCCACGTGGGTCGTTTGTCTTGATTCGCTTGACGCTGCTG” belongs 8.96 log fluorescence intensity; to “GATTAATTTCCGCCCTTATTCGCACGTGCCATAACAGTCTTGATTCGCTTGACGCTGCTG”, 12.5 log fluorescence intensity; to “CGGAAGTGTTGTAAACGTCGGATATCCGGTTCTTCTGTCTTGATTCGCTTGACGCTGCTG”, 12 log fluorescence intensity.
With “TCCGGCTACCAGTTCCACCCACTTCAGGCCTTGTAGGTCTTGATTCGCTTGACGCTGCTG”, the binding signal was 9.18 log fluorescence intensity.
Consider “GGAAAAAGGCCCAGGGTAACACCGGAAGTGGGCGTAGTCTTGATTCGCTTGACGCTGCTG”, for which the binding signal was 10.9 log fluorescence intensity.
For the sequence “TAAAGGGAAGACGGTTGTGGTAGTTCCGGGGATTAAGTCTTGATTCGCTTGACGCTGCTG”, the binding signal was 10.9 log fluorescence intensity.
To “CGGACGTGTCGTAAACGTCGGATATCCGGTTCTTCTGTCTTGATTCGCTTGACGCTGCTG” belongs 12.2 log fluorescence intensity; to “CACAATTTTTACAGTAATGTAGCACGCGTTACTCCTGTCTTGATTCGCTTGACGCTGCTG”, 9.11 log fluorescence intensity; to “CTGGGACTTGACCCAACTCTGCTACGTGGGTCGTTTGTCTTGATTCGCTTGACGCTGCTG”, 8.94 log fluorescence intensity.
For “CAGCAGAGGACTTCTTCCCTGAAGCAATTGATAACCGTCTTGATTCGCTTGACGCTGCTG”, the binding signal is 8.97 log fluorescence intensity.
To “TAAAGGGAAGACGGTTGTGGTTGTTCCGGGTATTAAGTCTTGATTCGCTTGACGCTGCTG” belongs 10.5 log fluorescence intensity.
“GATTAATTTCTGCCCTTATTCGCACGTGCCCTAACAGTCTTGATTCGCTTGACGCTGCTG”: the binding signal was 8.97 log fluorescence intensity.
To “CTGGGACTTGACCCAACTCTGCCACGTGGGCCGTTTGTCTTGATTCGCTTGACGCTGCTG” belongs 9.05 log fluorescence intensity; to “GGAAAAAGGCCCTGGGTAACACCGGAAGTGGGCTTAGTCTTGATTCGCTTGACGCTGCTG”, 11.1 log fluorescence intensity.
To “GCTGCTGCGGTGCATACCCCACAGGATGTGACCCCGGTCTTGATTCGCTTGACGCTGCTG” belongs 9.08 log fluorescence intensity; to “CTGGGACTTGACCCAACTCTGCCACGTGGGGCGTTTGTCTTGATTCGCTTGACGCTGCTG”, 8.94 log fluorescence intensity; to “CGGAAGTGTCGTAAACCTCGGATATCCGGTTCTTCTGTCTTGATTCGCTTGACGCTGCTG”, 12.2 log fluorescence intensity.
As to “CGGAAGTGTCGTTAACGTCGGATATCCGGTTCTTCTGTCTTGATTCGCTTGACGCTGCTG”, the binding signal is 12.6 log fluorescence intensity.
To “TAAAGGGAAGACGGTCGTGGTAGTTCCGGGTATTAAGTCTTGATTCGCTTGACGCTGCTG” belongs 11.3 log fluorescence intensity.
To “TAAAGGGAAGATGGTTGTGGTAGTTCCGGGTATTAAGTCTTGATTCGCTTGACGCTGCTG” belongs 10.9 log fluorescence intensity.
In the case of “TAAAGGGAAGACGGGTGTGGTAGTTCCGGGTATTAAGTCTTGATTCGCTTGACGCTGCTG”, the binding signal is 11.2 log fluorescence intensity.
To “TAAAGGGAAGACGCTTGTGGTAGTTCCGGGTATTAAGTCTTGATTCGCTTGACGCTGCTG” belongs 11 log fluorescence intensity; to “CGGAAGTGTCGTGAACGTCGGATATCCGGTTCTTCTGTCTTGATTCGCTTGACGCTGCTG”, 11.8 log fluorescence intensity.
Consider “CGGAAGTGTCGTAAACGTAGGATATCCGGTTCTTCTGTCTTGATTCGCTTGACGCTGCTG”, for which the binding signal is 11.8 log fluorescence intensity.
As for “CGGAAGTGTCGTAAACGTCGCATATCCGGTTCTTCTGTCTTGATTCGCTTGACGCTGCTG”, the binding signal is 11.6 log fluorescence intensity.
